# Laboratory results from PubChem BioAssay (NCATS).
# Unmarked numbers belong to inactive results. Results filed as inconclusive are left out. A call without a number means that no potency is given here. Activity calls are given as the source filed them. Unless noted, calls follow the shape of the dose curve; as a rule, active = well fitted curve in the direction sought with a large enough effect; inconclusive = small, poorly fitted or top-dose-only effect, or another doubt; inactive = no such curve, though single readings can be large; an effect the other way counts as inactive or inconclusive.
# Assays:
# [1] = NCATS anti-infectives library activity on HEK293 viability as a counter-qHTS vs the C. elegans viability qHTS (AID 1745854)
# Outline: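 HEK293 cells, 1500 per well, exposed 24 hr at 37C in 5% CO2 to compounds in a 1:5 titration, up to 41.7 uM final. Viability read as CellTiter-Glo luminescence after 10 min at room temperature.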
# [2] = NCATS anti-infectives library activity on the primary C. elegans qHTS viability assay (AID 1745855; calls by dose curve; also: potency is read from the fitted curve at half-maximal effect)
# Outline: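 Viability is taken from GFP fluorescence of PE254-GFP-FLuc C. elegans imaged by laser cytometry over 7 days. Ten L1 worms per well grow at 21 °C on TOP10 E. coli capsules with titrated compound; levamisole marks toxicity.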
# [3] = target: Glutathione peroxidase 1 (Homo sapiens) (UniProt P07203); assay: Primary qHTS Assay for Inhibitors of Recombinant Selenoprotein Glutathione Peroxidase 1 (GPX1) (AID 1845191); also: nearly all actives have a fitted effect of over 65% in size
# Outline: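 10 nM GPX1 + cpd, 30 min RT; start w/ 1 mM GSH, 0.5 mM cumene hydroperoxide, 0.5 mM NADPH, 100 nM GR, 0.01% BSA; buffer 50 mM Tris-HCl pH 7.5, 2 mM EDTA, 150 mM NaCl; Fl 340/450, 0 & 15 min.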
# [4] = target: Phospholipid hydroperoxide glutathione peroxidase GPX4 (Homo sapiens) (UniProt P36969); assay: Primary qHTS Assay for Inhibitors of Recombinant Selenoprotein Glutathione Peroxidase 4 (GPX4) (AID 1845192); also: nearly all actives have a fitted effect of over 65% in size
# Outline: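 NADPH consumption, followed by fluorescence at 340/450 nm between 0 and 15 min, reports GPX4 activity via coupled glutathione reductase (100 nM). Enzyme 200 nM was pre-exposed to compound 30 min; 0.5 mM cumene hydroperoxide and 1 mM GSH served as substrates.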
# [5] = Quantitative High-Throughput drug screen in 47 multiple myeloma cell lines against the NCATS MIPE library collection: FR4_PLB cell viability assay (AID 1918924; also: nearly all actives have a fitted effect of over 35% in size; also: potency is read from the fitted curve at half-maximal effect)
# Outline: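 Primary qHTS used for cherry-picking: cells at 500/well, library compounds for 48 h (37C, 5% CO2), luminescent ATP assay.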
# [6] = Quantitative High-Throughput drug screen in 47 multiple myeloma cell lines against the NCATS MIPE library collection: EJM_DSMZ cell viability assay (AID 1918926; also: nearly all actives have a fitted effect of over 30% in size; also: potency is read from the fitted curve at half-maximal effect)
# Outline: (§1)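 qHTS of the MIPE 4.0 collection: 500 myeloma cells/well, 48 h drug exposure at 37C in 5% CO2, then CellTiter-Glo for 5 min at room temperature before luminescence reading.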
# [7] = Quantitative High-Throughput drug screen in 47 multiple myeloma cell lines against the NCATS MIPE library collection: AMO1_DSMZ cell viability assay (AID 1918927; also: nearly all actives have a fitted effect of over 30% in size; also: potency is read from the fitted curve at half-maximal effect)
# Outline: as §1
# [8] = target: Luciferin 4-monooxygenase (Photinus pyralis) (UniProt P08659); assay: Primary firefly luciferase (FLuc) qHTS assay for identification of artifact compounds. (AID 1845220); also: nearly all actives have a fitted effect of over 60% in size
# Outline: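 Cell-free, 1536-well qHTS. Buffer pH 7.6 with 0.01% Tween-20 and 0.05% BSA; 10 uM D-luciferin, 10 uM ATP; 10 nM P. pyralis luciferase; luminescence after 5 min.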
# [9] = Primary fluorescence-based thiol-reactive (MSTI) qHTS assay for identification of artifact compounds. (AID 1845221);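 also: series mostly up to about 54 µM; thiol-reactive compounds lower the probe fluorescence signal; nearly all actives have a fitted effect of over 65% in size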
# Outline: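 qHTS titration of compound; 4 uM MSTI, PBS pH 7.4, 2% DMSO; 1 h RT, dark; fluorescence 525/598 nm; normalized to Acetyl-MSTI and MSTI; 4-parameter Hill fit.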
# [10] = test system: Nanoluciferase (engineered Oplophorus gracilirostris luciferase); assay: Primary Nanoluciferase (NLuc) qHTS assay for identification of artifact compounds. (AID 1845222); also: series mostly up to about 54 µM
# Outline: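 Compounds are pinned into diluted (1:55) conditioned medium of NLuc-expressing S16 cells and held 15 min at room temperature protected from light. Nano-Glo substrate follows, and luminescence is read 5 min later.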
# [11] = Primary redox qHTS assay for identification of artifact compounds. (AID 1845223)
# Outline: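 Amplex Red (25 uM) and HRP (250 mU/mL) in HBSS, with compounds for 15 min, then 250 uM DTT for 30 min, room temperature, dark. Fluorescence 525/598 nm read; normalized to DMSO and 10 uM DA3003; Hill fit.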
# [12] = Quantitative High-Throughput drug screen in 47 multiple myeloma cell lines against the NCATS MIPE library collection: Delta47_JCRB cell viability assay (AID 1918925; also: nearly all actives have a fitted effect of over 45% in size; also: potency is read from the fitted curve at half-maximal effect)
# Outline: as §1
# [13] = Quantitative High-Throughput drug screen in 47 multiple myeloma cell lines against the NCATS MIPE library collection: ARP1_JJKsccF8 cell viability assay (AID 1918928; also: nearly all actives have a fitted effect of over 40% in size; also: potency is read from the fitted curve at half-maximal effect)
# Outline: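 Here, 48 h treatment with MIPE 4.0 agents at 37 °C preceded an ATP luminescence read. Plating density was 500 cells per well.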
# Phospholipid hydroperoxide glutathione peroxidase GPX4 (Homo sapiens), sequence (P36969 whole entry, looked up): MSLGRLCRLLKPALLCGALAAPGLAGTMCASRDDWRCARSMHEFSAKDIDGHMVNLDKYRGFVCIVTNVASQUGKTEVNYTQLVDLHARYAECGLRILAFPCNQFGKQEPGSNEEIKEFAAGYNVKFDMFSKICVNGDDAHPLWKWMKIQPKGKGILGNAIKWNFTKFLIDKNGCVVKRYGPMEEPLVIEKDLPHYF
# Glutathione peroxidase 1 (Homo sapiens), sequence (P07203 whole entry, looked up): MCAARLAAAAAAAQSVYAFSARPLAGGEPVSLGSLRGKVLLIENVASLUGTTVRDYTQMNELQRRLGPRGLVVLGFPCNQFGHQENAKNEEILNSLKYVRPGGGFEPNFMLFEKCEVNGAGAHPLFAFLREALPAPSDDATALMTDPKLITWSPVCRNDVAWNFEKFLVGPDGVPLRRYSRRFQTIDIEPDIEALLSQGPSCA
SMILES,Potency [1],Potency [2],Potency [3],Potency [4],Potency [5],Potency [6],Potency [7],Potency [8],Potency [9],outcome [10],Potency [11],Potency [12],Potency [13]
C[C@H](NC(=O)[C@@H](O)c1cc(F)cc(F)c1)C(=O)N[C@@H]1C(=O)N(C)c2ccccc2-c2ccccc21,inactive,0.365 µM (active),inactive,inactive,inactive,inactive,inactive,–,–,–,–,–,–
Cc1cncc2cccc(S(=O)(=O)N3CCCN(C(=O)CN)C[C@@H]3C)c12,–,–,inactive,inactive,–,23.5 µM (active),10.5 µM (active),inactive,inactive,inactive,inactive,23.5 µM (active),–
CC(=O)SCC(Cc1ccccc1)C(=O)NCC(=O)OCc1ccccc1 (stereo not drawn),–,–,inactive,inactive,18.7 µM (active),14.8 µM (active),3.72 µM (active),–,–,–,–,1.05 µM (active),2.35 µM (active)
CCOC(=O)C1=C(C)NC(=S)NC1c1cccc(O)c1 (stereo not drawn),–,–,inactive,inactive,0.0187 µM (active),0.0469 µM (active),0.662 µM (active),–,–,–,–,0.0166 µM (active),–
c1cncc(CN2CCC(n3ncc4c(N5CCOCC5)nc(-c5ccc6[nH]ccc6c5)nc43)CC2)c1,–,–,inactive,inactive,4.69 µM (active),5.9 µM (active),–,inactive,inactive,inactive,inactive,0.743 µM (active),3.32 µM (active)
Cn1cnc2c(F)c(Nc3ccc(Br)cc3F)c(C(=O)NOCCO)cc21,–,–,inactive,inactive,–,inactive,1.05 µM (active),inactive,inactive,inactive,inactive,inactive,inactive
Nc1ccn(C2CO[C@H](CO)O2)c(=O)n1 (stereo partly drawn),–,–,inactive,inactive,inactive,inactive,inactive,inactive,inactive,inactive,inactive,–,–
FC(F)c1nc2ccccc2n1-c1nc(N2CCOCC2)nc(N2CCOCC2)n1,–,–,inactive,inactive,–,0.743 µM (active),0.209 µM (active),inactive,inactive,inactive,inactive,0.0662 µM (active),0.166 µM (active)
NC(=O)Nc1sc(-c2ccc(F)cc2)cc1C(N)=O,–,–,inactive,inactive,2.35 µM (active),1.87 µM (active),0.132 µM (active),–,–,–,–,0.187 µM (active),–
C[N+]1(C)[C@@H]2C[C@@H](OC(=O)C(O)(c3cccs3)c3cccs3)C[C@H]1[C@@H]1O[C@@H]12,–,–,inactive,inactive,inactive,inactive,inactive,inactive,inactive,inactive,inactive,–,–
Cc1ccc(-n2[nH]c(C)c(N=Nc3cccc(-c4cccc(C(=O)O)c4)c3O)c2=O)cc1C,–,–,inactive,inactive,20.9 µM (active),–,–,–,–,–,–,–,–
NC(=NCCCCCCN=C(N)N=C(N)Nc1ccc(Cl)cc1)N=C(N)Nc1ccc(Cl)cc1,–,–,inactive,inactive,16.6 µM (active),2.64 µM (active),23.5 µM (active),–,–,–,–,2.64 µM (active),8.33 µM (active)
COc1cc(C)c(Sc2cnc(NC(=O)c3ccc(CNC(C)C(C)(C)C)cc3)s2)cc1C(=O)N1CCN(C(C)=O)CC1 (stereo not drawn),–,–,inactive,inactive,20.9 µM (active),18.7 µM (active),5.26 µM (active),–,–,–,–,2.09 µM (active),16.6 µM (active)
Oc1ccc([C@@H]2Oc3ccc(O)cc3[C@@H]3CCC[C@@H]32)cc1,–,–,inactive,inactive,–,–,–,inactive,inactive,inactive,inactive,–,23.5 µM (active)
OCCNC1CCCc2c1[nH]c1ccc(-c3ccccc3)cc21 (stereo not drawn),–,–,inactive,inactive,–,–,16.6 µM (active),inactive,inactive,inactive,inactive,10.5 µM (active),–
O=C1NC(O)CCN1[C@@H]1O[C@H](CO)[C@H](O)[C@H]1O (stereo partly drawn),–,–,inactive,inactive,inactive,inactive,–,–,–,–,–,inactive,–
Oc1cc(-c2nc(-c3ccccc3)[nH]c2-c2ccncc2)ccc1Cl,–,–,inactive,inactive,–,18.7 µM (active),5.26 µM (active),inactive,inactive,inactive,inactive,4.69 µM (active),–
CCc1ccc(C(=O)Nc2cc(CN3CCN(C)CC3)cc(C(F)(F)F)c2)cc1C#Cc1cnc2ccnn2c1,–,–,inactive,inactive,11.8 µM (active),–,4.69 µM (active),inactive,inactive,inactive,–,13.2 µM (active),5.9 µM (active)
C=CC(=O)Nc1ccc2ncnc(Nc3ccc(OCc4cccc(F)c4)c(Cl)c3)c2c1,–,–,inactive,inactive,6.62 µM (active),5.26 µM (active),0.0209 µM (active),inactive,inactive,–,inactive,0.187 µM (active),0.296 µM (active)
